Measurements published in PubChem BioAssay (NCATS).
Where “and” joins values, the source holds several entries; their conditions need not be identical. Equal values may be shown once. Calls of active or inactive are those of the source.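 Rule for the calls: active = calcium activation more than 3 SD above the typical response in the agonist read; inactive = the rest.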

These compounds were tested against Thyrotropin-releasing hormone receptor (Homo sapiens) (UniProt P34981) (assay: qHTS for Small Molecule Agonists and Allosteric Enhancers of Human TRH Receptor: Validation Screen for Agonists (AID 493127;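 note: intracellular calcium rise by fluo-8 fluorescence before TRH EC20 addition; 0% is about no effect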)). Details: TRH receptor agonist cell assay; at 2 µM; active compounds read high.
Chain of Thyrotropin-releasing hormone receptor (Homo sapiens) (P34981 whole entry, looked up): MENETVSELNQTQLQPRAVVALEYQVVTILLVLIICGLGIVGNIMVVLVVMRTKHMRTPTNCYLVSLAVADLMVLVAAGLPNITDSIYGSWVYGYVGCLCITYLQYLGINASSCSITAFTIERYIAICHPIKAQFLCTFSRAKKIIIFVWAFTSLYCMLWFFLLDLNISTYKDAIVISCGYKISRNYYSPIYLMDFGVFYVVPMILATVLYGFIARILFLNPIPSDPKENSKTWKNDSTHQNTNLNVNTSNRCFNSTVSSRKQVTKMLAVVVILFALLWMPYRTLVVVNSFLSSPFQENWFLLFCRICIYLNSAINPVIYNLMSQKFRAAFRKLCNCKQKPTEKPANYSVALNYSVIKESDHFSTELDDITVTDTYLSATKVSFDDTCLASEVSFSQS
How it was run: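 Kinetic fluorescence assay of agonist-induced calcium release: overnight-plated TRHR cells, room-temperature fluo-8 loading, baseline then compound addition with per-second reads.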
With `COC(=O)[C@@H]1[C@H]2C[C@H]3c4[nH]c5ccccc5c4CCN3C[C@@H]2CC[C@@H]1O` the activation was 0.625% (inactive). `CC(=O)c1ccc(S(=O)(=O)NC(=O)NC2CCCCC2)cc1` was tested, and the activation was 0.188% (inactive). With `Clc1ccc(Cn2c(CN3CCCC3)nc3ccccc32)cc1` the activation was -8.12% (inactive). `O=C(O)CCc1nc(-c2ccccc2)c(-c2ccccc2)o1` was tested, and the activation was -0.125% (inactive). For `CC(C)NCC(O)COc1cccc2[nH]ccc12` (configuration not stated), the activation was -0.25% (inactive). `O=C1NCC2(CCN(CCc3ccccc3)CC2)O1` was tested, and the activation was 0.562% (inactive). `CC(=O)CCCCn1c(=O)c2c(ncn2C)n(C)c1=O` was tested, and the activation was -2.31% (inactive). `CN(C)CCC(c1ccccc1)c1ccccn1` (configuration not stated) was tested, and the activation was 1.44% (inactive). For `CCN(CC)C(=O)c1ccc(O)c(OC)c1`, the activation was 0.938% (inactive). In the case of `CCN1CCC[C@H]1CNC(=O)c1cc(S(N)(=O)=O)ccc1OC`, the activation is reported as 1% (inactive). In the case of `Cc1cccc(C)c1OCC(C)N` (configuration not stated), the activation is reported as 0.438% (inactive). In the case of `O=C1NC(=O)C(c2ccccc2)(c2ccccc2)N1`, the activation is reported as 0.438% (inactive). For `C[N+](C)(C)CCCCCC[N+](C)(C)C`, the activation was 0.625% (inactive) and 0.562% (inactive). In the case of `CCN(CC)CCOC(=O)c1ccc(N)cc1`, the activation is reported as -0.312% (inactive). For `NCCS`, the activation was 1.25% (inactive). `COc1ccccc1N1CCN(CCCNc2cc(=O)n(C)c(=O)n2C)CC1` was tested, and the activation was -2.81% (inactive). With `CCCCC1C(=O)N(c2ccccc2)N(c2ccccc2)C1=O` the activation was 1.38% (inactive).
